# Experimental data reported in the supplement of paper PMC3334620.
# In all, about 33,000 sequences were measured (“E-score (-0.5 to 0.5)”: median about -8e-05, highest 2% from about 0.23 on). This excerpt belongs to a sample that is enriched for the highest values.
# Target: T1, Nrg2 (UniProt P38082)
# T1 sequence: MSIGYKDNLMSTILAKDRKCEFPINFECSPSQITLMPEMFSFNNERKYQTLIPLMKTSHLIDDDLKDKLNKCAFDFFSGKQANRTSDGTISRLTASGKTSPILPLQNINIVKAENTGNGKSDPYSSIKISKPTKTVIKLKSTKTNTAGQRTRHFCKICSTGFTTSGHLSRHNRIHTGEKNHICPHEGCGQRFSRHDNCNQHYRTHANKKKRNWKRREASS
# Assay: PBM E-score (8-mer binding enrichment) (E-score (-0.5 to 0.5)); higher = stronger / more preferred TF binding
# Details: protein concentration: 100 nM; construct: GST-full length
# Procedure, shortened: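 Bound GST-tagged yeast transcription factors, applied at about 100-200 nM to double-stranded universal all-10-mer Agilent arrays, were detected with fluorescent anti-GST. Scans were normalised with masliner. A modified Wilcoxon-Mann-Whitney statistic, the E-score, was assigned to each ungapped eight-base word pooled with its reverse complement by the Universal PBM Analysis Suite.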
row,Sequence,PBM E-score
1,ACCGCGCT,0.0712
2,CCGCGGGA,0.284
3,ATTCGCGC,0.159
4,ATTAGTGG,0.15
5,AAGAATGG,0.0626
6,GCCCTGTA,0.208
7,CCCTGCAG,0.26
8,GCTGATAC,-0.0795
9,CAGAGCGC,-0.213
10,CGTTCCGC,-0.00432
11,ATGCTCGG,0.117
12,ACAACGGT,-0.0246
13,CCGGGCGA,-0.0266
14,ATTCATAG,0.155
15,ATGAGATC,0.0358
16,AGCTACAC,0.0938
17,CCTTAGTC,-0.119
18,GCCCCTGA,0.292
19,GCCGCAAC,0.192
20,ATTAGTGA,0.114
21,TCATATCA,0.0508
22,ATCGCGCA,-0.004
23,ATTTAATA,0.247
24,ACGCGCAG,0.025
25,AATTGAGT,0.245

row,Sequence,PBM E-score
1,CGCACAAA,0.257
2,TCCAGAGA,-0.144
3,CGAATTAA,0.175
4,AGATGGTA,0.0502
5,CGTCGCGA,0.143
6,ATTCGGTA,0.074
7,GCCCTGAC,-0.00086
8,AGGGGTAG,-0.0372
9,AAATCCAG,0.196
10,CACTGAAA,0.0555
11,ATAACATA,0.123
12,AGTAAGAG,-0.0249
13,CCGCGCCA,-0.00589
14,CGCATGCG,0.0387
15,ATCCTCAG,0.1
16,CCCCTCCC,-0.102
17,TATATGGA,0.0065
18,ACACCGAC,-0.151
19,CCGCGCTC,0.0292
20,ATCGAGCC,-0.103
21,CATACCTA,-0.0293
22,ACAGGGAA,0.0579
23,CATTGCAG,0.0963
24,CTCATCAG,0.247
25,ACTAAGAA,0.221

row,Sequence,PBM E-score
1,AATCGCAC,-0.165
2,AGTGCTAG,-0.0309
3,ATTACAGA,0.0258
4,AACAATCT,0.0946
5,CTCCCTGA,0.0641
6,CCAATACG,-0.165
7,CGGGGGTC,-0.342
8,ATCAATTA,0.271
9,ACGGGCGC,0.0207
10,ATTCGGGA,0.0112
11,AGGCGCGC,0.0865
12,ATACAAAA,0.218
13,CATCGCGC,0.0459
14,ATACAACC,-0.00323
15,AGCGCTTA,0.131
16,ATAGATCG,0.0393
17,ATGTCCGA,-0.0732
18,CATCATTC,0.0606
19,CTTAGAAC,0.0319
20,ATTATTCG,0.295
21,GCAGGGAC,0.28
22,ATCCCCTA,0.0411
23,AAACCGCG,0.266
24,TCAATTCA,0.102
25,TCCGGCCA,0.00685

row,Sequence,PBM E-score
1,GGATATTA,0.147
2,GAGTACTC,0.23
3,AAGCGCTC,0.0396
4,CCATATCA,0.00491
5,GCAATACC,0.176
6,GTTAGTTA,0.0784
7,AATTAAAA,0.126
8,CACCGCAG,0.0838
9,ATTACAGG,0.312
10,GAAGCCTC,-0.146
11,ACAAGAGA,0.24
12,ACCCTAGC,0.0587
13,CAGAGGGG,-0.314
14,TATTAAAA,0.262
15,AATAAATA,0.246
16,CCATAGTA,0.0238
17,ATTTTCCC,0.124
18,ATCCGTAA,-0.136
19,ATTTGTTA,0.113
20,ACTCTAAA,0.101
21,CACCTCGA,0.256
22,AACCCTGG,0.315
23,AAGGGACA,0.137
24,AATTTCAA,-0.0693
25,AAATAATT,0.243

row,Sequence,PBM E-score
1,AGGGAATA,0.245
2,GTCGCGAA,0.125
3,CCCGCGGA,0.204
4,AGGGTCCC,0.397
5,ACTAGCTA,0.0559
6,ACACGCGT,0.00123
7,GAATTTCC,0.252
8,CATGGTAC,0.00349
9,ATCCTGAG,0.0135
10,ACGGAAAC,-0.0771
11,ATCAACCA,0.0788
12,AAAAACTT,-0.148
13,ACCATGGG,-0.0447
14,CATGTAGG,0.092
15,ACGAACAA,0.124
16,CTTCATAC,0.112
17,CCCCCCGC,-0.359
18,TGACGTAA,-0.175
19,CTATCATA,0.125
20,AATAAGAA,0.233
21,CGAAGACG,-0.0796
22,AATAGTTA,0.0707
23,ATAAATTC,0.0818
24,AGAAACAA,0.258
25,CCCGGAGA,-0.138

row,Sequence,PBM E-score
1,AGCAAAGG,0.0268
2,AGACGCTA,-0.138
3,ATAGGGTA,0.17
4,ATATATGC,0.18
5,CAAATATG,-0.0116
6,ACTTTAAG,0.243
7,GATATGGA,0.259
8,ATTTCTCG,0.285
9,CACATACA,-0.0126
10,AGCCAGGA,-0.0522
11,AGCAGACC,0.135
12,GCAAGAAC,0.188
13,AGTATTAG,0.273
14,AGGGGGTC,-0.163
15,GTGGAATA,-0.013
16,TAGTAAGA,0.107
17,GCGGCCCA,-0.0651
18,AGTATGAC,0.0675
19,AGAGGACG,-0.0944
20,CCACTACA,0.045
21,TGAATTAA,0.273
22,ACCAGTCG,-0.149
23,AAGAAAAG,-0.0237
24,AAATACAA,0.0802
25,GGTTCAGA,0.0397

row,Sequence,PBM E-score
1,ACCCTAGT,-0.0371
2,ATAAATAG,0.0238
3,AGCCCATC,-0.0428
4,CCCTGACA,0.288
5,ACGTCATC,-0.0886
6,CCCACCCG,0.231
7,AGTTTGAA,0.23
8,AATCGATT,0.247
9,ATGTCGAA,0.147
10,CCTTATCC,-0.23
11,CCTGATAG,-0.153
12,GCAGCATA,0.0385
13,GACTCACA,0.0103
14,ATAAAAAG,0.257
15,AACCTTAA,0.293
16,ACTCCAGC,-0.0193
17,TGCGCGCA,0.211
18,TCAGACAA,0.0781
19,ACCACACG,-0.034
20,TGACCCCA,0.0468
21,CTACAATA,0.00041
22,AGTCTTGA,-0.0377
